# Shown is part of a subset that was picked to be rich in hits.
# Pf Dd2 inh = inhibitors of Plasmodium falciparum Dd2 growth. P. falciparum Dd2 growth, SYBR Green, 72 h. Potency, µM (titrated, usually from 28.9 µM), most hits filed as inhibitors. hit rate 4.3% among 120,000. AID 1347417; active = well fitted inhibition curve with a large enough effect; note: nearly all actives have a fitted effect of over 65% in size
#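 Infected erythrocytes (Dd2, 0.3% parasitemia, 2.5% hematocrit final) are added to compound in RPMI-1640/Albumax II medium, grown 72 h at 37C in low oxygen, then lysed with saponin/Triton-X containing SYBR Green and read by fluorescence.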
# Numbers stand for hits; - = inactive; [ ] = another dose, or the depositor's remark.
SMILES,Pf Dd2 inh
Cc1ccc(NC(=O)C2CCC(CNS(=O)(=O)c3cccc4nsnc34)CC2)c(Cl)c1 (configuration not stated),-
COc1ncccc1-c1nccc2c(=O)cc(N(C)c3ccccc3)oc12,-
CCOc1ccc(-n2nc3ccc(NC(=O)COc4ccccc4)cc3n2)cc1,-
CC1CCCN1C(=O)c1cc(-c2cnn(C(C)C)c2)nc2cc(F)ccc12 (configuration not stated),-
Cc1ccc(CSC2=Nc3ccccc3C3=NC(CCC(=O)NCCc4ccccc4)C(=O)N23)cc1 (configuration not stated),10µM
CN1C(=O)c2cccn2CC1CNC(=O)c1cccc2nccnc12 (configuration not stated),-
COc1cc(C(=O)NC(c2ccc(Cl)cc2)c2cc(Cl)c3cccnc3c2O)cc(OC)c1OC (configuration not stated),2.8µM
Cc1cccc(S(=O)(=O)c2cn(C)c3cc(N4CCC(C)CC4)c(F)cc3c2=O)c1,-
O=[S+]1([O-])NCC2(CCN(Cc3ccc(OC(F)(F)F)cc3)CC2)Nc2ccccc21,-
O=C(NCc1ccncc1)C1CN(Cc2ccoc2)CC12CCOCC2 (configuration not stated),-
Cc1cccc(NC(=O)N2CC(C(=O)N(C)C)C3(CCOCC3)C2)c1 (configuration not stated),-
CCCn1ccnc1CN1CCCC12CCN(c1ccc(C(F)(F)F)cn1)CC2,11.2µM
COCCOC1CCOC2(CCN(C(=O)C3(c4ccccc4)CC3)CC2)C1 (configuration not stated),-
COc1cccc(N2C(=O)NC(=NC3CCCC3)C23CCCN(Cc2ccc(N(C)C)cc2)C3)c1 (configuration not stated),11µM
Cc1cccc(NC(=O)N2CC(N(C3CCOCC3)S(C)(=O)=O)C2)c1,-
CCC(C)(C)C(=O)N1CCC(N2C(=O)CCC2C(=O)NC(C)C)CC1 (configuration not stated),-
CN[C@H](C(=O)N[C@H]1C[C@@](O)(C(=O)N[C@H](Cc2c[nH]c3ccccc23)C(N)=O)C[C@@H](O)[C@@H]1O)C(C)C,-
O=C(NCc1nnc2n1CCCCC2)C1CC2(CCNCC2)CN1 (configuration not stated),-
CCN1CCN(c2ncc3c(n2)CCN(Cc2ccc(C)s2)C3)CC1,-
CC(C)c1ccc(N2C(=O)N[C@@H]3CCN(C(=O)C4CCCC4)[C@@H]3C2=O)cc1,-
Cc1ncoc1C(=O)N1CCC(C(=O)N2CCCCCCNC(=O)CC2)CC1,-
CN(Cc1nc(-c2ccccn2)no1)CC1COc2ccccc2O1 (configuration not stated),-
COCCNC(=O)[C@H]1CN2CC[C@H]1C[C@@H]2Cn1cc(CO)nn1,-
CC(=O)Nc1ccc(CN2CCOC[C@H]2c2ncc(-c3ccc(F)cc3F)[nH]2)cc1,-
COC(=O)[C@@H]1Cc2ncn(Cc3ccccc3)c2CN1S(=O)(=O)Cc1ccccc1,11.2µM
SMILES,Pf Dd2 inh
COc1cccc(NC(=O)N[C@H]2[C@H](O)[C@@H](N3CCC(C(N)=O)CC3)[C@@H]3OC[C@H]2O3)c1,-
O=C(Nc1ccc2n(c1=O)C[C@H]1C[C@@H]2CN(C(=O)Nc2ccc(F)cc2)C1)c1ccccc1,-
Cc1ccc(OCC(=O)N2CCC3(CC2)CCC(O)(CN(C)C)CC3)cc1,-
CCc1nc2c(c(-c3ccc(Cl)cc3)n1)CN(Cc1ccc(OC)cc1)CC2,11.2µM
COc1cccc(CNC(=O)c2nnn3cc(C)[nH]c(=O)c23)c1,-
Cc1ccc(NC(=O)c2cc3nc(-c4ccccc4)cc(-c4ccccc4)n3n2)cc1,-
COc1cccc(-c2cc(C3CCN(S(=O)(=O)c4ccc(F)cc4F)CC3)[nH]n2)c1,7.1µM
O=C(Nc1ccnn1C1CCN(CCO)CC1)c1ccccc1Cl,-
CCN(CC)CCNC(=O)c1nn(-c2ccc(OC)c(Cl)c2)c(=O)c2c1c1ccccc1n2C,-
Cc1ccc(N2CC(c3noc(-c4cc5ccccc5[nH]4)n3)CC2=O)cc1 (configuration not stated),-
COc1ccc(C(=O)N[C@@H]2CCC[C@@H]2C(=O)N2CCN(c3cc(C)ccc3C)CC2)cc1,5.01µM
COc1ccc(-c2noc(-c3cccn3CC(=O)N3CCN(c4ccc(F)cc4)CC3)n2)cc1F,-
COc1cc2nc(Cl)nc(N3CC4CCC(C3)N4CC(F)(F)F)c2cc1OC,5µM
COC(=O)c1cc(NC(=O)c2ccc3c(c2)N(Cc2cccc(Cl)c2)C(=O)c2ccccc2S3=O)cc(C(=O)OC)c1 (configuration not stated),3.2µM
O=C(Nc1cccc(-c2nc3cc(Cl)ccc3o2)c1)c1cc([N+](=O)[O-])ccc1N1CCOCC1,-
COC(=O)c1ccc(NC(=O)CSc2cn(CC(=O)N3CCCCC3)c3ccccc23)cc1,-
CCn1nccc1C(=O)N1CCC(F)(c2nc(-c3ccncc3)no2)CC1,-
Cc1nnc([C@@H]2CC(F)(F)CN2C(=O)c2nccc3ccccc23)o1,-
CCOc1ccc(NC(=O)CSc2cn(CCNC(=O)c3ccccc3F)c3ccccc23)cc1,-
O[C@@H]1CO[C@H]2[C@@H]1OC[C@@H]2n1nnnc1SC1CCCC1,-
COCC1CN(C(C)=O)CC12CCN(Cc1cccc(Cl)c1F)CC2 (configuration not stated),-
Cc1cnn(CC(=O)N2C[C@@H](COc3ccccc3)[C@H](C(N)=O)C2)c1,-
CCOC(=O)C1CCCN(c2nc3c(S(=O)(=O)c4ccc(CC)cc4)nnn3c3ccc(Cl)cc23)C1 (configuration not stated),-
COCc1noc([C@@H]2CN(Cc3cc(C)nn3C)C[C@H]2C(N)=O)n1,-
COc1cccc(CN2C[C@@H](CO)[C@H](C(=O)N(C)C)C2)c1,-
SMILES,Pf Dd2 inh
CC(C)C(=O)N[C@H]1[C@H](O)[C@H](O)C[C@@H]1c1ccc(N2CCOCC2)nc1,-
O=C(NCc1ccc(F)cc1)N1CCC2(CC1)N(CC1CC1)C(=O)CS2=O (configuration not stated),-
O=S(=O)(c1cccnc1)N1CCC(c2nc(C3CC3)no2)C1 (configuration not stated),-
COCC(=O)N1CCC(N2C(=O)C3(CCCCC3)C2c2ccccc2)CC1 (configuration not stated),-
Cn1c(=O)c2cc(C(=O)NCCCN3CCN(c4ccccc4F)CC3)sc2c2ccccc21,-[5.79 µM]
Cc1ccc(-n2c(C3CCN(C(=O)c4ccc(F)cc4Cl)CC3)n[nH]c2=O)cc1,-
CCOc1ccc(-c2ccc(NS(=O)(=O)c3ccc(C)cc3)cc2)nn1,10µM
CCCCNC(=O)C1CCCN(C2CCN(Cc3ccncc3)CC2)C1 (configuration not stated),-
COCCN1CCCCCC(O)c2cc(C(=O)NCCc3c[nH]c4ccccc34)ccc21 (configuration not stated),5.01µM
CC(C)CN1C(=O)c2cccn2CC1C(=O)N1CCN(Cc2ccc3c(c2)OCO3)CC1 (configuration not stated),-
CCCN(CCC)CCCNC(=O)Cn1ncc2c3ccccc3n(Cc3ccccc3F)c2c1=O,5µM
COc1ccc(OC)c(NC(=O)c2sc3nc4c(cc3c2N)CCCCCC4)c1,-
O=C(COc1ccccc1)NCc1ccc2c(c1)CCN2C(=O)c1ccc(Cl)cc1,-
c1ccc(-c2nc(-c3cnccn3)no2)c(OC2CNC2)c1,-
OC1(c2cccnc2)CCN(Cc2ccc(-n3ccnc3)cc2)CC1,-
COC(=O)C[C@@H]1CCN(C(=O)COc2ccccc2)C[C@@H]1CC1=NCCc2cc(OC)c(OC)cc21,-

# Screening results (PubChem BioAssay)
